In all, about 190,000 compounds went through this assay and about 3,100 (1.6%) were called active. The sample holds actives, similar compounds and a random draw of the others, so the mix is not that of the screen. No stated cut-off is given here; in the data, active means fold change above about 3.3; inconclusive means no clear call, values can overlap the other calls; inactive means below that.
experiment: activators of NF-kB expression in neurons, primary screen, cell-based, HTS (AID 1239); conditions: human neuronal cells, NF-kB reporter expression; at 12.5 µM; active compounds read high

Fold change, inactive:
COc1ccc(-c2nn(-c3ccccc3)cc2CN2CCCO2)c(F)c1 1.16
O=C(NCCc1ccccc1)c1ccc(OCCOc2ccccc2)cc1 1.27
C/C(=N/O)c1ccc(N2C(=O)C3C4C=CC(C3C2=O)C2C3C(=O)N(c5ccc(/C(C)=N/O)cc5)C(=O)C3C42)cc1 (configuration not stated) 1.33
COc1ccccc1NC(=S)N1CCC(NC(=O)C23CC4CC(CC(C4)C2)C3)CC1 0.97
O=C(Nc1ccc(F)cc1)N1CCN(c2ccc(F)cc2)CC1 1.12
COc1ccc(-c2cc(C(=O)NCCCn3ccnc3)no2)cc1 1.83
CNC(=S)Nc1ccc([N+](=O)[O-])cc1 1.13
CC(C)(C)NC(=O)Cn1cnc2cc([N+](=O)[O-])ccc2c1=O 1.11
CS(=O)(=O)c1sc2nc(-c3ccccc3)cc(-c3ccccc3)c2c1N 1.16
NC(=O)c1ccc(NC(=O)COC(=O)C(Cc2ccccc2)NC(=O)c2ccccc2)cc1 (configuration not stated) 0.99
COC(=O)C(=Nc1ccccc1)/C(C(=O)C(=O)N(C)c1ccccc1)=C(\O)c1ccc(Cl)cc1 0.95
CC(=O)NC1C(Oc2ccc(C=O)cc2)OC(COC(C)=O)C(OC(C)=O)C1OC(C)=O (configuration not stated) 1.36
CCC(C)(NC(=O)c1ccccn1)C(=O)NC1CCCCC1 (configuration not stated) 1.15
CCN(C(=O)c1ccc(Br)cc1)c1ccccc1 1.19
NS(=O)(=O)c1cc(C(=O)NCCOc2ccccc2)c(Cl)cc1Cl 0.66
COc1ccccc1CC(=O)Nc1ccc(F)cc1F 1.07
CC(C(=O)NCC1CCCCC1)N(C)Cc1cccc(Cl)c1 (configuration not stated) 1.18
Cc1ccccc1Nc1nc(N)nc(CSc2nnc3ccccn23)n1 1.69
CC(=O)c1cc(C#N)c(N2CCCCC2)nc1C 1.09
COc1ccc(C2CC(c3cccs3)=NN2c2ccccc2)cc1 (configuration not stated) 1.15
Cn1cc(-c2ccccc2)cc(C#N)c1=O 1.11

Fold change, active:
COc1cccc(C(=O)Nc2cc3c(cc2Br)OCCCO3)c1 3.38
Cc1cs/c(=N\N=C\c2ccc(O)cc2)n1Cc1ccco1 4.11
CC(C)C(=O)Nc1cccc(C(=O)Nc2ccc3c(c2)OCO3)c1 4.07
CCCOc1ccc2c3c(c(=O)oc2c1OCCC)CCC3 5.55
CN(C)c1ccnc2sc(C(=O)c3ccccc3)c(N)c12 3.79
N/C(=N\OC(=O)CCC1CCCCC1)c1ccccn1 4.01
